From the supplement of paper PMC10849652
The full data set covers some 7,900 targets. This sample favours those with a hit. About 0.6% of all pairs of compound and target were hits. A number with no mark means an inactive call.

Legend:
Test in all cases: log2 fold change, soluble protein after heating vs DMSO (PISA); higher = thermal stabilisation; K562 cells, 10 uM, 30 min; active = over 0.2 and 3.5 SD of the protein, either way, in both replicates (recomputed)
bafetinib = compound: Cc1ccc(NC(=O)c2ccc(CN3CC[C@H](N(C)C)C3)c(C(F)(F)F)c2)cc1Nc1nccc(-c2cncnc2)n1 [bafetinib]
Summary of the method: (§1)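 K562 cells (2×10^6 cells/mL) were treated with 10 μM compound for 30 min, and aliquots were heated for 3 min over 48°C-58°C. Pooled aliquots were extracted in PBS with 0.5% NP-40 at 4°C, and the supernatant after 21,000xg for 90 min was measured by TMTpro 16plex LC-MS/MS with channel sums equalised. Reported thermal stability, relative to control samples and from duplicates, is a log2 fold change.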

[1] = compound: Cc1cccc(CC(=O)N2CCc3c2ccc(-c2cn(C)c4ncnc(N)c24)c3F)n1
Summary of the method: as §1

nilotinib = compound: Cc1cn(-c2cc(NC(=O)c3ccc(C)c(Nc4nccc(-c5cccnc5)n4)c3)cc(C(F)(F)F)c2)cn1 [nilotinib]
Summary of the method: as §1

[2] = compound: Cc1nc(Nc2n[nH]c3c2CN(C(=O)N[C@H](CN(C)C)c2ccccc2)C3(C)C)c2sccc2n1
Summary of the method: as §1

dasatinib = compound: Cc1nc(Nc2ncc(C(=O)Nc3c(C)cccc3Cl)s2)cc(N2CCN(CCO)CC2)n1 [dasatinib]
Summary of the method: as §1

[3] = compound: Cc1ncc(-c2ccnc(Nc3ccc(S(C)(=O)=O)cc3)n2)n1C(C)C
Summary of the method: as §1

[4] = compound: Cn1cc(-c2ccc3c(c2)CCN3C(=O)Cc2cccc(C(F)(F)F)c2)c2c(N)ncnc21
Summary of the method: as §1

[5] = compound: Cn1cc(-c2ccc3nnc(C(F)(F)c4ccc5ncccc5c4)n3n2)cn1
Summary of the method: as §1

tipifarnib = compound: Cn1cncc1[C@@](N)(c1ccc(Cl)cc1)c1ccc2c(c1)c(-c1cccc(Cl)c1)cc(=O)n2C [tipifarnib]
Summary of the method: as §1

mubritinib = compound: FC(F)(F)c1ccc(/C=C/c2nc(COc3ccc(CCCCn4ccnn4)cc3)co2)cc1 [mubritinib]
Summary of the method: as §1

[6] = compound: NC(=O)Nc1cc(-c2cccc(F)c2)sc1C(=O)N[C@H]1CCCNC1
Summary of the method: as §1

[7] = compound: NC(=O)c1cnc(N[C@@H]2CCCC[C@@H]2N)nc1Nc1cccc(-n2nccn2)c1
Summary of the method: as §1

[8] = compound: NC1(c2ccc(-c3nc4ccn5c(=O)[nH]nc5c4cc3-c3ccccc3)cc2)CCC1
Summary of the method: as §1

[9] = compound: NCC(=O)Nc1ccc(-n2nc(C(F)(F)F)cc2-c2ccc3c(ccc4ccccc43)c2)cc1
Summary of the method: as §1

entinostat = compound: Nc1ccccc1NC(=O)c1ccc(CNC(=O)OCc2cccnc2)cc1 [entinostat]
Summary of the method: as §1

vorinostat = compound: O=C(CCCCCCC(=O)Nc1ccccc1)NO [vorinostat]
Summary of the method: as §1

citarinostat = compound: O=C(CCCCCCNC(=O)c1cnc(N(c2ccccc2)c2ccccc2Cl)nc1)NO [citarinostat]
Summary of the method: as §1

silmitasertib = compound: O=C(O)c1ccc2c(c1)nc(Nc1cccc(Cl)c1)c1ccncc12 [silmitasertib]
Summary of the method: as §1

[10] = compound: O=C1NC(=O)C(c2cnc3ccccn23)=C1c1cn2c3c(cc(F)cc13)CN(C(=O)N1CCCCC1)CC2
Summary of the method: as §1

[11] = compound: c1cc(OCCN2CCCCC2)cc(-c2n[nH]c3ccc(-c4nnc[nH]4)cc23)c1
Summary of the method: as §1

UniProt Q96AX1, sequence (Q96AX1 whole entry, looked up): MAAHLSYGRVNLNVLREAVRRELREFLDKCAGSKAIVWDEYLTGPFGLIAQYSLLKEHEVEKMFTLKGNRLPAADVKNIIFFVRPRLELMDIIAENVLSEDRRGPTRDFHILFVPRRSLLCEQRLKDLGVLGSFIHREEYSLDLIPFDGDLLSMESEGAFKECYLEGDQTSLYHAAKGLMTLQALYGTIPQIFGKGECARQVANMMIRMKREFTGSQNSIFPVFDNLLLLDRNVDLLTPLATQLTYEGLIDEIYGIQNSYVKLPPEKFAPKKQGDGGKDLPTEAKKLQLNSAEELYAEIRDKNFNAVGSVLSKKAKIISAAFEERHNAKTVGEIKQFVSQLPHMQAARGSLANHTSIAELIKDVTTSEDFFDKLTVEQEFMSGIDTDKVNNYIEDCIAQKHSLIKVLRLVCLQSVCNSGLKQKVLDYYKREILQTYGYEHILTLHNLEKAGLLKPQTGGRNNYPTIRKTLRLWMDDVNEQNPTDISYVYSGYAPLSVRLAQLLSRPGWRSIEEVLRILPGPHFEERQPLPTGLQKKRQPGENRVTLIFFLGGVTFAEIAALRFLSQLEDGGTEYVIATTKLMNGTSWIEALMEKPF
UniProt P0CG48, sequence (P0CG48 whole entry, looked up): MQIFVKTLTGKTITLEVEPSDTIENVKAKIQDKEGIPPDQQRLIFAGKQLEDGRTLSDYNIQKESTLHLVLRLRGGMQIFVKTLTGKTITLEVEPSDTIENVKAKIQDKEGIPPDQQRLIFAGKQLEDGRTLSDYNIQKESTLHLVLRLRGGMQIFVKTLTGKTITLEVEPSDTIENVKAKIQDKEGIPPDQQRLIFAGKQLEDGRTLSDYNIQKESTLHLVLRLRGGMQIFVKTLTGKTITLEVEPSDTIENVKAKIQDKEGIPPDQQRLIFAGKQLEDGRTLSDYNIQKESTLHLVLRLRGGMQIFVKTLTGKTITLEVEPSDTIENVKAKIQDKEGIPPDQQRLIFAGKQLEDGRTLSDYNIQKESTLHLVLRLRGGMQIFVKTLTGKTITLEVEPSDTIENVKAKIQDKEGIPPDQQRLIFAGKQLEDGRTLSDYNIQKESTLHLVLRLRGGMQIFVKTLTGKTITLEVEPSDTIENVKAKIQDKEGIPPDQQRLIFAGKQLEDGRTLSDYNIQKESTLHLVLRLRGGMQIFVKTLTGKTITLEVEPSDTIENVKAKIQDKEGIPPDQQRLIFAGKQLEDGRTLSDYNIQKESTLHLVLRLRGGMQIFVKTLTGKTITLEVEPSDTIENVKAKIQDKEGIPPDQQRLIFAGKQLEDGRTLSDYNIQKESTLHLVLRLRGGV
UniProt Q92973, sequence (Q92973 whole entry, looked up): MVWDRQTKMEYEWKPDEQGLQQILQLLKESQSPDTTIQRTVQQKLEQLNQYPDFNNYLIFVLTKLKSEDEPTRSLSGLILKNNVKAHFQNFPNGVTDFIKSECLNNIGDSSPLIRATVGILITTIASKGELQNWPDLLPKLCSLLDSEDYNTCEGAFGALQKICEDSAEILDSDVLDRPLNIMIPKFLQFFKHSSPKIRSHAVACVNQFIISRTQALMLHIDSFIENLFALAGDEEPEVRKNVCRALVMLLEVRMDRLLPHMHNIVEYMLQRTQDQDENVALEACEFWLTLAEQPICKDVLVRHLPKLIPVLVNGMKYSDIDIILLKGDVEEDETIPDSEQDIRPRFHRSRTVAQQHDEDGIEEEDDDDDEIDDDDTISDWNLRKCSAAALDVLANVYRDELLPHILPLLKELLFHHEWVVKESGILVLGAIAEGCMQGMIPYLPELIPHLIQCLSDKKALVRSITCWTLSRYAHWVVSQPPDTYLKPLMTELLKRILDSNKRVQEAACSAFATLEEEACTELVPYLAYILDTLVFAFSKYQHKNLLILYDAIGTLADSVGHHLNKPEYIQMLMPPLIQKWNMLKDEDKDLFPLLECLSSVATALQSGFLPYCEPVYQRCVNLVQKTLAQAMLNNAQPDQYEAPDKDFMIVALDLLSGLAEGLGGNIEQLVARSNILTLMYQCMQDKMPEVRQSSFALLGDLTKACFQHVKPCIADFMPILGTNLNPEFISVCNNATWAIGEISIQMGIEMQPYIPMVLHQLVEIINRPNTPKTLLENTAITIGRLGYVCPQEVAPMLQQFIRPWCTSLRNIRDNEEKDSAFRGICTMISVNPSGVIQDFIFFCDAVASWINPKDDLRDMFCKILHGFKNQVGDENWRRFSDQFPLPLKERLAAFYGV
UniProt Q7Z392, sequence (Q7Z392 whole entry, looked up): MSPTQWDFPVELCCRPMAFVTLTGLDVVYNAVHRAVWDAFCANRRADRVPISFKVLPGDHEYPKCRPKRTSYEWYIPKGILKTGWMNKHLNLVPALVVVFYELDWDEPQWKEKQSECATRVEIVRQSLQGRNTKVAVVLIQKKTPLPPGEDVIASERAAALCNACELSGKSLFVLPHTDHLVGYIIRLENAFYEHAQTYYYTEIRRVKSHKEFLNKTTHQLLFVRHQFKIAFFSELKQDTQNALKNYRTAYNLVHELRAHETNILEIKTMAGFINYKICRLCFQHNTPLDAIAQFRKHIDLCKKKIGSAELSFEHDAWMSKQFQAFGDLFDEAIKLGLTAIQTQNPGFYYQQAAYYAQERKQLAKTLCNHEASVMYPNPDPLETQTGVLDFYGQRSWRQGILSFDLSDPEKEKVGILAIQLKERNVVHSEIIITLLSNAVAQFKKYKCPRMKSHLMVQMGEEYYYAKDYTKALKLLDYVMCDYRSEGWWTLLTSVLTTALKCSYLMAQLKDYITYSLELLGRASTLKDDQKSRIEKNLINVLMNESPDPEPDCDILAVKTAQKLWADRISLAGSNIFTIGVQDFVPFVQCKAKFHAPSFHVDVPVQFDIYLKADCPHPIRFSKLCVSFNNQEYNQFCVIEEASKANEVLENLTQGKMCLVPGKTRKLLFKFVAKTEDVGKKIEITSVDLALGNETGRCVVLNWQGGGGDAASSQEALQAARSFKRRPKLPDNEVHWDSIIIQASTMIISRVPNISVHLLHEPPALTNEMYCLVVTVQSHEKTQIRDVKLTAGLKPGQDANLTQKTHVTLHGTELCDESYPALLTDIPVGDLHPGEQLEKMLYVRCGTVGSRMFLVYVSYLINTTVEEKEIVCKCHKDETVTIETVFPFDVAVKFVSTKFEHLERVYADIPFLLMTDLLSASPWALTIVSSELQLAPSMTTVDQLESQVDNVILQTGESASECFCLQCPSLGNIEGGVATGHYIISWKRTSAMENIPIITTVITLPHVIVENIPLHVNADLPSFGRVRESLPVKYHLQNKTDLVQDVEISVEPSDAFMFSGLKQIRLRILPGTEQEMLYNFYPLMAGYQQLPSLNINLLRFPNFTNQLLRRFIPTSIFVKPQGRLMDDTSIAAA
UniProt Q9H270, sequence (Q9H270 whole entry, looked up): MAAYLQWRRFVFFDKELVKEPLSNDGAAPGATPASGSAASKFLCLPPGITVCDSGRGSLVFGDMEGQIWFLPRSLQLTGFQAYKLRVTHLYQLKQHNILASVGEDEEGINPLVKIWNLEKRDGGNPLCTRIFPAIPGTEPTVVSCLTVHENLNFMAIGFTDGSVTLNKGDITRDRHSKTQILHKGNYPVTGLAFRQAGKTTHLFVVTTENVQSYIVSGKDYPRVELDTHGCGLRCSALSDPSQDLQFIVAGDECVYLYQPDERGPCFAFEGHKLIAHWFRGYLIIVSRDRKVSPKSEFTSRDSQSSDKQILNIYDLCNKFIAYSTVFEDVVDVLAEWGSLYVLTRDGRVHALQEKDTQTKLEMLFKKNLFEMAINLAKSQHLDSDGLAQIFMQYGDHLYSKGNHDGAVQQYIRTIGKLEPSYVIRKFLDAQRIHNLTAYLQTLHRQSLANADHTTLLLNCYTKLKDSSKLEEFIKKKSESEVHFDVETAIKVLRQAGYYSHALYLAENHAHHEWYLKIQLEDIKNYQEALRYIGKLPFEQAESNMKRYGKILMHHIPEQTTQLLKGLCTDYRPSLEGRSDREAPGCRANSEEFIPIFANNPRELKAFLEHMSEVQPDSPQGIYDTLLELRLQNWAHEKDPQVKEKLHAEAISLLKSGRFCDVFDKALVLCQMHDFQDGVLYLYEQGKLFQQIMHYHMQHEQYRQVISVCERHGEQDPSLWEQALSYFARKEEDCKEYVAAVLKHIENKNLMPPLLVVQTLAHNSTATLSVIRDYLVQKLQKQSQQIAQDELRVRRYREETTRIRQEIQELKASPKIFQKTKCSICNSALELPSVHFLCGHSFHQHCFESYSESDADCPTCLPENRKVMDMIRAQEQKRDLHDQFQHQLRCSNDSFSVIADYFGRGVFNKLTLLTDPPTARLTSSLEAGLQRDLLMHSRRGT
UniProt Q9BZI7, sequence (Q9BZI7 whole entry, looked up): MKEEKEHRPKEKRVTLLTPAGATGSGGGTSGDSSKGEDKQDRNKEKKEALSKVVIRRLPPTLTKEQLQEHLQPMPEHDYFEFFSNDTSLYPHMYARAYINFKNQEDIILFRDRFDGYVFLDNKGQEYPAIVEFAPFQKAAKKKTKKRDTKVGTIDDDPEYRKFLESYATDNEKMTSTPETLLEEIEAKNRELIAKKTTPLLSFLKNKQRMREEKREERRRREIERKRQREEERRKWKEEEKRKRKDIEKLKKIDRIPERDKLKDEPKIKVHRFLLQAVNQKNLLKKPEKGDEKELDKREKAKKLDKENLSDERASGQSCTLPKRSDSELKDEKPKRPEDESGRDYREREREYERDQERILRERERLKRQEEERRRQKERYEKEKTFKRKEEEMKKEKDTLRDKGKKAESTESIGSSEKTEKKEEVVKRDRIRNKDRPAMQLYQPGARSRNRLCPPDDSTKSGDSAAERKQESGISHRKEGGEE
UniProt Q8IY95, sequence (Q8IY95 whole entry, looked up): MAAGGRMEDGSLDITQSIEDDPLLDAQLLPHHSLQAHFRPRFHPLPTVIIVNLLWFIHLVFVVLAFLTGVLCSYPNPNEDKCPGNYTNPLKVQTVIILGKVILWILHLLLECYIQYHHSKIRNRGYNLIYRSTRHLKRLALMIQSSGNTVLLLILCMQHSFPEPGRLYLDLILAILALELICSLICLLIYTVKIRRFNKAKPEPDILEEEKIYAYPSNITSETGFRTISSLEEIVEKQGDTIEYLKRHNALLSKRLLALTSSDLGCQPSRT

| Target | log2 fold change (bafetinib) | log2 fold change [1] | log2 fold change (nilotinib) | log2 fold change [2] | log2 fold change (dasatinib) | log2 fold change [3] | log2 fold change [4] | log2 fold change [5] | log2 fold change (tipifarnib) | log2 fold change (mubritinib) | log2 fold change [6] | log2 fold change [7] | log2 fold change [8] | log2 fold change [9] | log2 fold change (entinostat) | log2 fold change (vorinostat) | log2 fold change (citarinostat) | log2 fold change (silmitasertib) | log2 fold change [10] | log2 fold change [11] |
| --- | --- | --- | --- | --- | --- | --- | --- | --- | --- | --- | --- | --- | --- | --- | --- | --- | --- | --- | --- | --- |
| XRCC6 (UniProt P12956) | -0.003 | 0.032 | -0.067 | -0.248 | -0.147 | -0.07 | -0.01 | 0.018 | -0.104 | 0.043 | -0.064 | -0.143 | -0.139 | -0.08 | 0.098 | 0.134 | 0.107 | 0.026 | -0.119 | -0.049 |
| XPNPEP1 isoform 3 (UniProt Q9NQW7) | -0.047 | -0.013 | -0.036 | 0.014 | -0.086 | -0.028 | 0.084 | 0.039 | -0.033 | 0.042 | -0.04 | -0.052 | -0.126 | -0.07 | 0.015 | 0.399 (active) | 0.062 | -0.037 | -0.02 | 0.025 |
| TRAPPC11 (UniProt Q7Z392) | 0.065 | 0.05 | -0.098 | -0.129 | -0.159 | 0.01 | -0.04 | -0.03 | -0.06 | 0.04 | -0.033 | -0.11 | -0.187 | 0.007 | 0.011 | 0.012 | -0.006 | 0.044 | -0.036 | -0.053 |
| TMEM263 (UniProt Q8WUH6) | -0.434 | 0.037 | -0.079 | -0.027 | -0.249 | 0.124 | -0.011 | 0.02 | -0.182 | 0.054 | -0.044 | -0.335 | -0.389 | -0.299 | 0.123 | 0.058 | 0.068 | 0.057 | -0.08 | -0.037 |
| UBC (UniProt P0CG48) | 0.055 | -0.156 | 0.116 | 0.013 | 0.02 | -0.025 | 0.003 | 0.07 | -0.051 | 0.005 | -0.003 | -0.022 | 0.214 | 0.01 | -0.023 | -0.11 | -0.13 | -0.076 | -0.117 | -0.068 |
| WBP4 (UniProt O75554) | -0.043 | 0.14 | 0.001 | -0.006 | 0.014 | -0.023 | 0.037 | 0.047 | 0.023 | 0.06 | 0.28 (active) | 0.079 | 0.006 | 0.111 | 0.058 | 0.098 | 0.055 | -0.026 | 0 | -0.007 |
| WDR41 (UniProt Q9HAD4) | -0.139 | 0.169 | 0 | -0.076 | -0.082 | -0.017 | 0.012 | -0.003 | 0.023 | 0.071 | 0 | -0.005 | -0.173 | -0.005 | 0.038 | 0.091 | 0.036 | 0.031 | -0.11 | -0.07 |
| USP7 (UniProt Q93009) | -0.018 | 0.097 | -0.076 | -0.113 | -0.272 | -0.011 | 0.101 | 0.153 | -0.139 | 0.068 | -0.039 | -0.062 | -0.263 | -0.07 | 0.097 | 0.182 | 0.096 | -0.028 | -0.037 | 0.046 |
| TNPO1 (UniProt Q92973) | -0.104 | 0.022 | -0.037 | -0.128 | -0.067 | -0.079 | -0.034 | 0.009 | -0.026 | 0.005 | 0.003 | -0.039 | -0.157 | -0.06 | 0.044 | 0.051 | 0.033 | 0.025 | -0.021 | -0.066 |
| TMEM192 (UniProt Q8IY95) | -0.148 | -0.083 | 0.019 | -0.002 | 0.109 | -0.042 | -0.034 | -0.051 | 0.051 | -0.032 | 0 | -0.01 | -0.374 (active) | 0.01 | -0.017 | -0.061 | -0.02 | 0.037 | 0.03 | -0.005 |
| UPF3B (UniProt Q9BZI7) | 0.108 | 0.055 | -0.15 | 0.098 | 0.143 | -0.085 | -0.225 | -0.24 | 0.106 | -0.098 | 0.092 | 0.11 | 0.315 | 0.096 | -0.079 | 0 | -0.125 | 0.149 | 0.245 | -0.278 |
| WDR62 isoform 4 (UniProt O43379) | -0.193 | 0.016 | -0.149 | -0.041 | -0.107 | -0.083 | 0.009 | 0.032 | 0.002 | 0.024 | -0.07 | -0.099 | -0.052 | -0.038 | 0 | 0.05 | 0.054 | 0.073 | 0.01 | -0.07 |
| VPS11 (UniProt Q9H270) | -0.033 | 0.006 | -0.048 | -0.006 | -0.154 | 0.005 | -0.016 | -0.004 | -0.093 | 0.027 | -0.012 | -0.053 | -0.159 | -0.028 | 0.015 | 0.145 | 0.065 | 0.025 | 0.024 | 0.084 |
| WDCP (UniProt Q9H6R7) | -0.052 | -0.05 | -0.149 | -0.12 | -0.074 | -0.035 | -0.099 | -0.001 | -0.029 | 0 | 0.062 | 0.049 | -0.011 | -0.025 | 0.019 | 0.037 | 0.118 | 0.172 | -0.033 | -0.035 |
| TNPO2 (UniProt O14787) | -0.004 | 0.129 | -0.122 | -0.111 | -0.173 | -0.087 | -0.076 | -0.011 | -0.011 | 0.043 | 0.015 | -0.174 | -0.268 | -0.054 | 0.064 | -0.008 | 0.047 | 0.059 | -0.04 | -0.124 |
| VPS33A (UniProt Q96AX1) | -0.066 | 0.091 | -0.071 | -0.124 | -0.123 | -0.039 | -0.019 | -0.094 | -0.064 | 0.098 | 0.012 | -0.121 | -0.191 | -0.084 | 0.05 | 0.051 | 0.063 | 0.019 | 0.029 | -0.059 |
